# Measured values published in the supplement of paper PMC6555819.
# Assays:
# Experiment in all cases: PBM binding z-score (relative to random genomic background probes); higher = stronger binding; sequences stand for … in GC…GCGATTGACAGCGTAGAATGAAGG
# [1] = system: FXR:RXRa (NR concentration 270 nM, RXRa partner concentration 90 nM)
# In short: (§1)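 Binding buffer was PBS pH 7.4 with 2% milk, 0.02% Triton X-100, 1 mM DTT, 0.2 mg/mL BSA and 0.4 mg/ml salmon testes DNA. In it, ligand-free nuclear receptor dimers were incubated 1 h on custom Agilent 4×180K protein-binding microarrays carrying double-stranded probes. Antibodies against each partner (one per run) detected binding, and z-scores were calculated against random background probes after regression normalization of scanned fluorescence.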
# [2] = system: LXRa:RXRa (NR concentration 270 nM, RXRa partner concentration 90 nM)
# In short: as §1
# [3] = system: LXRa homodimer (NR concentration 270 nM)
# In short: as §1
# [4] = system: LXRb:RXRa (NR concentration 270 nM, RXRa partner concentration 90 nM)
# In short: as §1
# [5] = system: LXRb homodimer (NR concentration 270 nM)
# In short: as §1
# [6] = system: PPARa:RXRa (NR concentration 270 nM, RXRa partner concentration 90 nM)
# In short: as §1
# [7] = system: PPARg:RXRa (NR concentration 180 nM, RXRa partner concentration 90 nM)
# In short: as §1
# [8] = system: PPARg:RXRa 270nM:90nM, anti-RXR (NR concentration 270 nM, RXRa partner concentration 90 nM)
# In short: as §1
# [9] = system: PPARg:RXRa 30nM:10nM, anti-RXR (NR concentration 30 nM, RXRa partner concentration 10 nM)
# In short: as §1
# [10] = system: PPARg:RXRa 90nM:30nM, anti-RXR (NR concentration 90 nM, RXRa partner concentration 30 nM)
# In short: as §1
# [11] = system: PPARg:RXRa DBDmut IVT, anti-RXR (DBD mutation: RXRa K156A/R161A, NR concentration 270 nM, RXRa partner concentration 90 nM)
# In short: as §1
# [12] = system: PPARg:RXRa IVT, anti-PPARg (NR concentration 270 nM, RXRa partner concentration 90 nM)
# In short: as §1
# [13] = system: PPARg DBDmut:RXRa IVT, anti-PPARg (DBD mutation: PPARg1 K132A/R137A, NR concentration 270 nM, RXRa partner concentration 90 nM)
# In short: as §1
# [14] = system: PPARg DBDmut IVT, anti-PPARg (DBD mutation: PPARg1 K132A/R137A, NR concentration 270 nM)
# In short: as §1
# [15] = system: PPARg homodimer (NR concentration 180 nM)
# In short: as §1
# [16] = system: PXR:RXRa (NR concentration 270 nM, RXRa partner concentration 90 nM)
# In short: as §1
# [17] = system: PXR homodimer (NR concentration 270 nM)
# In short: as §1
# [18] = system: RARa:RXR (NR concentration 270 nM, RXRa partner concentration 90 nM)
# In short: as §1
# [19] = system: RARa homodimer (NR concentration 270 nM)
# In short: as §1
# [20] = system: RARb:RXRa (NR concentration 270 nM, RXRa partner concentration 90 nM)
# In short: as §1
Sequence,PBM binding z-score [1],PBM binding z-score [2],PBM binding z-score [3],PBM binding z-score [4],PBM binding z-score [5],PBM binding z-score [6],PBM binding z-score [7],PBM binding z-score [8],PBM binding z-score [9],PBM binding z-score [10],PBM binding z-score [11],PBM binding z-score [12],PBM binding z-score [13],PBM binding z-score [14],PBM binding z-score [15],PBM binding z-score [16],PBM binding z-score [17],PBM binding z-score [18],PBM binding z-score [19],PBM binding z-score [20]
AGAGCGAGGGCACGCTGAGTTGATAGCAGAGTAG,0.547,0.397,-0.567,-0.142,-1.31,1.17,0.555,-0.0392,-0.58,-0.152,0.897,1.26,-0.714,-1.28,0.251,1.05,-0.217,0.737,-0.451,2.47
GCTCGGAGGTCAAGGTCAGAGCTTTGTCCGTAGA,7.3,5.97,1.81,4.82,1.33,5.76,6.41,6.35,2.69,5.23,3.94,4.68,-0.342,-0.512,4.12,5.61,1.32,6.17,2.29,5.37
TAGCATAGGTCATTGGGCCAGTATAGTACGCATC,6.02,5.02,1.27,4.02,0.541,5.41,5.17,5.29,1.75,3.7,1.83,3.4,0.78,0.329,1.56,2.87,-0.00464,3.16,0.152,3.97
GGTACGAGGGCATTCGAGTTGATAGCATGGCGAT,1.45,1.69,-0.269,0.123,-0.742,0.926,0.726,0.262,-0.638,0.0723,1.41,1.41,-0.377,-0.67,-0.0678,3.64,1.73,0.568,-0.0392,1.95
GCTAGTTGGTCAGTAAAAGGTTACACACCGGTCG,0.754,1.32,0.582,1.27,-0.0752,1.85,0.972,2.31,0.546,1.46,0.66,1.05,-0.658,-0.197,1.27,1.42,0.164,1.98,0.524,2
TCTCGGAGGACACGAAGGTCAGAGCTTTCCAGAG,1.16,1.13,-0.0274,0.923,-1.06,1.98,0.444,1.45,2.1,1.96,1.65,0.886,-0.279,-1.37,0.322,1.97,0.404,2.05,-0.212,3.38
TCGAGTAGGTTACCAATGGGGCATTCTGCTTTCT,0.0174,1.11,-0.471,0.975,-0.712,1.33,0.0267,1.1,0.935,0.902,3.32,2.53,-0.301,-0.867,-0.334,-0.0891,-0.788,0.363,-0.932,0.902
CCTACTGGGCTATCAGGTCATTGATATCAACGTT,1.15,0.988,0.914,1.16,-0.189,2.01,1.45,2.47,0.664,2.01,3.17,4.19,0.0312,-0.392,0.841,1.33,0.575,1.41,0.294,1.55
ACTGGTTGGTCAGCTGAGGTCACACACAATTCGG,3.86,3.31,2.58,3.6,0.876,3.6,1.53,2.1,0.448,1.43,0.671,2.22,1.22,0.402,3.12,5.37,2.47,4.61,1.92,3.73
CAAACTAGGTCACGAATGGTCAAAGTCGAATGAC,4.48,5.29,0.845,3.46,0.546,5.82,9.24,7.45,5.7,7.36,8.28,9.26,2.84,3.79,2.55,2.47,0.0543,3.22,0.681,4.62
CAATCTAGGTCACCGGAAGGTCAAAGTCCGCATG,6.51,6.15,6.06,5.42,1.92,6.32,10,7.96,6.12,8.12,8.34,8.62,2.22,1.39,7.89,5.96,2.44,7.4,3.19,5.41
ATCTCTAGGTAACAAGTTCAGTGGAAGAGAGGAC,0.589,0.744,0.58,0.666,0.823,1.47,1.7,1.79,0.967,1.71,3.2,3.02,0.956,1.34,1.43,1.66,1.48,1.15,1.39,1.8
ATCCCAAGGTGATCGTGAGGTCGTTGATACTAAC,1.33,1.13,0.822,1.02,-0.338,1.16,0.11,0.0594,-0.299,-0.346,0.258,0.592,0.328,-0.0144,1.01,2.89,1.37,1.81,0.229,1.31
ATCTCTAGGTAAAGATAGTTCAGAGAATGCAAAT,0.206,3.56,0.259,0.69,0.411,0.663,0.843,0.494,0.309,0.609,1.37,1.42,0.582,1.54,0.983,0.864,0.342,0.707,0.924,0.573
ACTATTAGTTGAGACGAGGGCAACCGCTAGGTTG,0.861,0.155,-0.0789,0.0826,-0.113,0.374,0.327,0.207,-0.122,0.0431,0.0597,0.177,0.243,0.359,0.0959,1.55,0.226,0.773,0.0804,1.15
CAAACTAGGTGAAGAGGTCAAAGTCCGCTTCCCG,4.89,4.87,4.29,4.34,0.798,5.95,8.28,7.03,5.27,7.36,7.18,7.52,2.35,2.46,2.49,5.31,1.58,5.42,0.811,4.19
CGTCCAAGGTCAAGGCCAGTGAAAGAGACTCGAA,7.2,5.21,0.208,3.73,0.00439,5.55,4.75,5.05,1.48,3.69,2.93,3.4,0.269,-0.184,2.5,3.44,0.449,4.09,0.0458,5.19
AGTCAAAGTTCATCTAGGTAACGTATGATATGCT,6.72,5.89,5.49,3.77,1.5,4.97,6.95,6.52,3.52,5.74,0.872,3.88,1.48,1.76,2.9,5.12,7.63,3.93,1.68,4.95
TAGCGTAGGTCAGATCGGGCCAGTATACGCTATA,2.62,1.36,-0.421,0.809,-0.55,1.99,0.602,0.725,0.0137,0.225,-0.503,0.617,-0.164,-0.912,-0.143,1.48,-0.976,1.23,-1.14,3.07
AGAACGAGGGCACGATGAGTTGATAGCAGAGTAG,0.874,0.721,-0.147,0.286,-0.796,2.29,2.6,2.02,0.778,1.51,3.75,3.91,0.853,0.0308,0.364,1.17,0.453,1.01,-0.256,2.32
CCTTACGGCTCACGAGGTTATAGCACGACGAGCG,0.307,0.723,0.155,0.376,-0.33,0.625,0.887,0.128,-0.0191,0.0892,-0.0471,-0.209,-0.288,0.282,0.161,0.289,0.226,0.918,0.403,0.347
GCATGTAGGTAATACAAGGTGAAAGTCCGATTGT,0.127,1.13,0.162,0.172,-0.45,1.62,1.34,1.52,0.458,0.981,4.42,4.28,0.0664,0.517,0.562,0.369,0.257,1.52,0.17,0.218
CGTCAAAGTTCAAAGTAACGTAACAGAAAGCAGC,6.87,6.57,4.32,4.01,2.75,4.91,4.43,5.36,2.18,4.17,0.465,1.58,1.23,1.35,3.3,4.68,3.73,3.43,1.73,4.9
CCTACTGGGCCATCAGGCCATTGATATCAACGTT,0.133,-0.192,-0.106,-0.246,-0.678,0.569,1.16,1.79,0.105,0.915,3.85,3.8,-0.657,-0.731,0.142,-0.281,-0.336,-0.428,-0.00311,0.28
GCGACTGGGACAAAGCAGGTTACCATAAGGTTGG,-0.198,-0.314,-0.305,-0.479,-0.971,0.611,0.76,0.524,-0.332,-0.0419,2.44,1.83,-0.413,-1.3,0.0292,0.0506,-0.224,0.493,-0.37,0.0729
ACTAGTTGGTCAGCTTAGGTCACACACAATTCGG,1.75,1.6,1.42,1.82,0.877,1.97,1.07,1.05,0.166,0.931,1.43,1.87,0.8,0.659,1.88,2.67,0.251,2.57,1.13,2.65
ATCTCTAGGTAAAGTTCAATGAAAGATCGATAGA,2.28,3.13,2.86,2.25,1.31,3.32,4.11,5.15,3.34,4.82,2.42,3.05,1.44,1.47,1.79,3.02,2.63,1.92,2.05,3.19
CTCGAAAGGTCGTGCTCAGTTGAGTATACCAAAC,4.37,3.75,0.291,3.5,0.338,4.85,2.54,3.47,0.941,2.53,0.724,1.41,0.908,0.182,1.01,3.56,0.333,3.85,0.101,3.85
